Records with an inconclusive call do not appear. Calls of active or inactive are those of the source. Unless noted, calls follow the shape of the dose curve; as a rule, active = well fitted activation curve with a large enough effect in the repeat runs; inconclusive = weak or mixed curves; inactive = flat fitted curve, though single readings scatter.
Legend:
[1] = molecular target: Peroxisome proliferator-activated receptor delta (Homo sapiens) (UniProt Q03181); assay: qHTS assay for small molecule antagonists of peroxisome proliferator-activated receptor delta signaling (AID 588535; active = well fitted inhibition curve with a large enough effect in the signal ratio, with a control signal flat, not every such curve was filed as active; the % refers to the signal ratio)
Chain of Peroxisome proliferator-activated receptor delta (Homo sapiens) (Q03181 whole entry, looked up): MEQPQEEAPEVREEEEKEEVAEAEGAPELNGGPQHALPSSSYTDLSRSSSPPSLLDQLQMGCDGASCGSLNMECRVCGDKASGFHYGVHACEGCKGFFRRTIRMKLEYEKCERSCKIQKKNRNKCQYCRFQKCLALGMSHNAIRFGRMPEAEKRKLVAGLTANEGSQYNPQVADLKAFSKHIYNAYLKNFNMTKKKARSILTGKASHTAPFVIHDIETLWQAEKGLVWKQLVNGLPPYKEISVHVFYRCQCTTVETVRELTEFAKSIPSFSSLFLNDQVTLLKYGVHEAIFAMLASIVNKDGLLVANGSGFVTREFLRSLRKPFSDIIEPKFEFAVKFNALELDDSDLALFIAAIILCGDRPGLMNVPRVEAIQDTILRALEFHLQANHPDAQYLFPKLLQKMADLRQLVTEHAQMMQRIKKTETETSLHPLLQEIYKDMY
In short: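 Beta-lactamase reporter read-out (405 nm excitation, 460/530 nm emission) after CCF4 loading for 2 hrs at RT. HEK293T PPAR-delta-UAS-bla cells, 2% charcoal/dextran FBS, compounds for 18 hrs at 37 C. Hill fit gave IC50 and efficacy.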

[2] = molecular target: Thyroid hormone receptor beta (Homo sapiens) (UniProt P10828); assay: qHTS assay for small molecule antagonists of thyroid hormone receptor beta signaling (AID 588547; active = well fitted inhibition curve with a large enough effect in the signal ratio, with a control signal flat, not every such curve was filed as active; the % refers to the signal ratio;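 also: cells stimulated with 0.4 nM T3 agonist during compound exposure; series mostly up to about 77 µM; % is scaled to controls: 0 for no effect and ±100 for the full control effect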); details: TR-UAS-bla HEK293, beta-lactamase ratio, antagonist mode, 18 h
Chain of Thyroid hormone receptor beta (Homo sapiens) (P10828 whole entry, looked up): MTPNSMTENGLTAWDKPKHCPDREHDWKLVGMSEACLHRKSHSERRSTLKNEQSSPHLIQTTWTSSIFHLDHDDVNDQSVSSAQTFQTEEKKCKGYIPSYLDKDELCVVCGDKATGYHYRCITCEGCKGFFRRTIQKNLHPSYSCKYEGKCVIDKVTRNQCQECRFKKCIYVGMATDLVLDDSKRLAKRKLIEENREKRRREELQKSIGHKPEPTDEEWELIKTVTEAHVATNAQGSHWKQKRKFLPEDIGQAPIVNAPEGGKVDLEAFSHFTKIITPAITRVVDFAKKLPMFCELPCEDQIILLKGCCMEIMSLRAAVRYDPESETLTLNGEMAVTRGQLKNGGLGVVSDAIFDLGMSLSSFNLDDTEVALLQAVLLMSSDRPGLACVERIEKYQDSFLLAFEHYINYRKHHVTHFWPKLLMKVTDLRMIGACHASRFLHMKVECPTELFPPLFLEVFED
In short: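 TR-UAS-bla GripTite HEK293 cells in 2% charcoal/dextran FBS medium; compounds 0.59 nM to 92 uM with T3 at 0.4nM final, 18 h at 37 C. Beta-lactamase read by CCF4 fluorescence (460/530 nm); Hill fits gave IC50 and efficacy.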

[3] = qHTS assay for small molecule agonists of the antioxidant response element (ARE) signaling pathway (AID 651741; active = well fitted activation curve with a large enough effect in the signal ratio; the % refers to the signal ratio; also: % of control where 0% means no effect)
In short: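 HepG2 ARE-bla reporter cells, 2,000/well; 5 h settle at 37 C/5% CO2; compound pin transfer (23 nL, DMSO); 16 h at 37 C; LiveBLAzer B/G FRET substrate, 2 h RT; fluorescence intensity read.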

[4] = qHTS assay for small molecule agonists of the antioxidant response element (ARE) signaling pathway measured by Nrf2-dependant transcriptional activity (AID 720636);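 also: HepG2 cells with an ARE-driven luciferase reporter; % of control where 0% means no effect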
In short: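 HepG2 ARE-luc reporter line, 1% dialyzed FBS; 6 hr attachment at 37 C, compound pinned in, 16 hr at 37 C/5% CO2; ONE-Glo, 30 min RT, luminescence read.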

[5] = molecular target: Androgen receptor (Homo sapiens) (UniProt P10275); assay: qHTS assay for small molecule agonists of androgen receptor signaling (AID 588515; active = well fitted curve in the direction sought with a large enough effect in the signal ratio, with a control signal flat; the % refers to the signal ratio; also: % is scaled to controls: 0 for no effect and ±100 for the full control effect); details: AR-UAS-bla HEK293, beta-lactamase ratio, agonist 16 h; activation: hits give high values
Chain of Androgen receptor (Homo sapiens) (P10275 whole entry, looked up): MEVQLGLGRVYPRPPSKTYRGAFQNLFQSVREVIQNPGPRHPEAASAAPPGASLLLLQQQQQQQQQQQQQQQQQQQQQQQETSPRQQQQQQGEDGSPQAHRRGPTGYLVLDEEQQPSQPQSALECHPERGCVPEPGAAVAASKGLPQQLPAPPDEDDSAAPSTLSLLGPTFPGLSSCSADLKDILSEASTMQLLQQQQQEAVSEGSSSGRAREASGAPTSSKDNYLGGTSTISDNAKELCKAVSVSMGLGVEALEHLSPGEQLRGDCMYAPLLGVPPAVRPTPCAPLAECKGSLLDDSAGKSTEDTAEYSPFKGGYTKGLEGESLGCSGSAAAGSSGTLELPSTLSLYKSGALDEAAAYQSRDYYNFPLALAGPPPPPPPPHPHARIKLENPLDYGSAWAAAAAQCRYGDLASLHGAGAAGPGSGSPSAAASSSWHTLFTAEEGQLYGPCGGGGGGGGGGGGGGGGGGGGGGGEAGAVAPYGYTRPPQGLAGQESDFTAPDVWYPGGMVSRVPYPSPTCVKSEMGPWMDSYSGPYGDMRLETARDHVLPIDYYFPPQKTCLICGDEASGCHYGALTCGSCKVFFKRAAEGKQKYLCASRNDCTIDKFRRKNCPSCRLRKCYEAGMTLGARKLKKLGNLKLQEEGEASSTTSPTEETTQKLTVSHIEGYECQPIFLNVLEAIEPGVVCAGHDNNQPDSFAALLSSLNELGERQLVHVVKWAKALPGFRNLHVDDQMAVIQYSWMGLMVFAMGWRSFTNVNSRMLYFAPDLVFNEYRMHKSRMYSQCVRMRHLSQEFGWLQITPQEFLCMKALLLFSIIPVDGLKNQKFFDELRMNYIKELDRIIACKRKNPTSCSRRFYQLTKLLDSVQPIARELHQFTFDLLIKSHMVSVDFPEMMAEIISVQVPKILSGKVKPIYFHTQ
In short: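 Stimulation of an AR-responsive β-lactamase reporter in GripTite HEK293 cells was measured after 16 h compound exposure at 37 °C, via CCF4 fluorescence after 2 h RT. EC50 from Hill fits, normalized to R1881 at 30 nM.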

[6] = molecular target: Androgen receptor (Homo sapiens) (UniProt P10275); assay: qHTS assay for small molecule antagonists of androgen receptor signaling (AID 588516; active = well fitted curve in the direction sought with a large enough effect in the signal ratio, with a control signal flat, not every such curve was filed as active; the % refers to the signal ratio; also: % is scaled to controls: 0 for no effect and ±100 for the full control effect)
In short: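 HEK293 AR-UAS-bla cells, 10% dialyzed FBS medium; cpd titration + R1881 10 nM final, 16 h 37 C; CCF4 2 h RT; FRET ratio; IC50/efficacy via Hill fit.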

[7] = molecular target: Glucocorticoid receptor (Homo sapiens) (UniProt P04150); assay: qHTS assay for small molecule agonists of glucocorticoid receptor signaling (AID 588532; active = well fitted curve in the direction sought with a large enough effect in the signal ratio, with a control signal flat; the % refers to the signal ratio;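 also: 100% = dexamethasone at 0.1 µM and 0% = DMSO only wells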); details: HeLa MMTV-bla, beta-lactamase ratio, agonist, 18 h; hits give high values; percent of dexamethasone control, DMSO zero
Chain of Glucocorticoid receptor (Homo sapiens) (P04150 whole entry, looked up): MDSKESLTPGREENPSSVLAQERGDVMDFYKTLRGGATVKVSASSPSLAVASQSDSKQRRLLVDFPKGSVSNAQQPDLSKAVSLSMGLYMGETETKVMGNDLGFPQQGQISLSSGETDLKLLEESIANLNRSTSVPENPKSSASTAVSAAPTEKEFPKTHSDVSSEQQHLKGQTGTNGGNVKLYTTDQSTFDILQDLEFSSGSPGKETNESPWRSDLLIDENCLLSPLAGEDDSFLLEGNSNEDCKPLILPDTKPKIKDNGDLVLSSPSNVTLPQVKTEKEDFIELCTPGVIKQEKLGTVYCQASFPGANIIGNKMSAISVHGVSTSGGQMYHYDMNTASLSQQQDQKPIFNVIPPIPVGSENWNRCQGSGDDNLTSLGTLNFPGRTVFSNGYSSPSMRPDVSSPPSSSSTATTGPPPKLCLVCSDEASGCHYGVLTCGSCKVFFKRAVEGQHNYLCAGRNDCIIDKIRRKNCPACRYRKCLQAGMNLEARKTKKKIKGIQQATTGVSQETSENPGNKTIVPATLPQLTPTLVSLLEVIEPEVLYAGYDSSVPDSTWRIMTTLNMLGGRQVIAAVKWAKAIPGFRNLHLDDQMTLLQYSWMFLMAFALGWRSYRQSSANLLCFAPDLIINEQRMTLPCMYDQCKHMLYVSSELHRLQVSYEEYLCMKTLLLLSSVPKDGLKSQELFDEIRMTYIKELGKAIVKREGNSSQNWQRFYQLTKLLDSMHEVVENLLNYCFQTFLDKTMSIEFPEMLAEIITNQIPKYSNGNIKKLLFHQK
In short: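 Cells were plated and rested 3-5 h at 37 C, compounds were added in titration and incubated 18 h, then CCF4 substrate was loaded for 2 h at RT before reading blue/green fluorescence. EC50 came from Hill-equation fitting.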

[8] = qHTS assay for small molecule activators of the p53 signaling pathway (AID 651743; active = well fitted activation curve with a large enough effect in the signal ratio, not every such curve was filed as active; the % refers to the signal ratio; also: series mostly up to about 92 µM; % of control where 0% means no effect); details: HCT-116 p53RE-bla, beta-lactamase FRET ratio, 16 h; activation: hits give high values
In short: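 Reporter: beta-lactamase driven by p53 response elements, stably integrated in HCT-116 cells. Cells seeded at 4,000/well, 5 h preincubation, compound (DMSO) 16 h at 37 C; B/G FRET substrate 2 h RT; fluorescence intensity read.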

[9] = molecular target: Bile acid receptor (Homo sapiens) (UniProt Q96RI1); assay: qHTS assay for small molecule antagonists of farnesoid X receptor signaling (AID 588526; calls by dose curve; also: % is scaled to controls: 0 for no effect and ±100 for the full control effect)
Chain of Bile acid receptor (Homo sapiens) (Q96RI1 whole entry, looked up): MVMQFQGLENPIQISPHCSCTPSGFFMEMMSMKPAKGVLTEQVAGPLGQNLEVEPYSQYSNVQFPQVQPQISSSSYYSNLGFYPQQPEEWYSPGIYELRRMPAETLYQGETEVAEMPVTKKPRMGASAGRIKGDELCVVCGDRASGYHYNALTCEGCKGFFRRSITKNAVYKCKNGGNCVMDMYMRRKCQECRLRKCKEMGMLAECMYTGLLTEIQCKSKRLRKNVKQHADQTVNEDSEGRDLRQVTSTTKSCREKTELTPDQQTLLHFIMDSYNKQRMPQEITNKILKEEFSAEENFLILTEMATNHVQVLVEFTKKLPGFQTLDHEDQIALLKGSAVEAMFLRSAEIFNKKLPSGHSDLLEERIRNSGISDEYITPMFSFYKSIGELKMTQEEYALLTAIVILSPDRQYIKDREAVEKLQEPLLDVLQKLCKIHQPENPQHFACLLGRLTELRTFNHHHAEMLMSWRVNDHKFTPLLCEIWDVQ
In short: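 Antagonist mode: titrated compounds tested against chenodeoxycholic acid stimulation (normalized to 50 uM CDCA and DMSO) in GeneBLAzer HEK293T cells for 16 h. Beta-lactamase read by CCF4 fluorescence; IC50 from Hill fits.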

[10] = molecular target: Glucocorticoid receptor (Homo sapiens) (UniProt P04150); assay: qHTS assay for small molecule antagonists of glucocorticoid receptor signaling (AID 588533; active = well fitted inhibition curve with a large enough effect in the signal ratio, with a control signal flat, not every such curve was filed as active; the % refers to the signal ratio)
In short: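 Antagonist-mode qHTS: compound titrations added to GRE-bla HeLa cells, then dexamethasone 2 nM final; 18 h, 37 C. CCF4 FRET fluorescence normalized to dexamethasone and DMSO; IC50 from Hill fit.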

O=S(=O)(O)c1ccc(N=Nc2c(O)ccc3cc(S(=O)(=O)O)ccc23)cc1
inactive: Potency [1] | activity change % (negative = inhibition) [2] -13.9% | Potency [3] | Potency [4]

CSC(=O)c1cccc2nnsc12
inactive: activation [5] -3.36% | outcome [6] | activation [7] -11.5% | Potency [1] | activation [8] 1.69% | Potency [4]

CCCCCCCCCCCCCCC(=O)OC
inactive: outcome [6] | Potency [9] | activation [7] -1.65% | Potency [10] | Potency [1] | Potency [3]

— PubChem BioAssay (NCATS)
